The text below walks through data of ChEMBL document CHEMBL3988442, “University of Dundee, Small-Polar-MMV Screening Library” (2021).

This experiment has as its target AMP-activated protein kinase, AMPK (Homo sapiens) (UniProt P54646+O43741+P54619+Q9UGJ0+Q9Y478+Q13131+Q9UGI9). The experiment in a line: AMP-dependent Kinase enzyme assay. An in vitro enzyme assay that detects ADP turnover that is directly proportional to AMPK activity. This uses naive AMPK that is activated during the assay with MK-8722. It is filed as functional. On the set-up: scale not given: direction of the effect not stated beside the values. The following applies: 30 µM.
In the case of `CNc1cc2c(nn1)CCN(C(=O)c1ccc(-n3cccn3)nc1)C2`, the Percent Effect was -15.7%.
The value for `CN(C)S(=O)(=O)N1CC[C@]2(O)CCN(c3cc(C#N)ccn3)C[C@@H]2C1` was -3.03%; that for `Cc1ccc(CN(C(=O)NCC2CCS(=O)(=O)C2)C2CC2)o1` (stereo not given) was -7.42%; that for `Fc1ccc(N2CCN(CCCc3cn[nH]c3)CC2)cc1` was 3.93%.
Consider `CSCCC(NC(N)=O)C(=O)Nc1ccc(-n2cccn2)nc1` (stereo not given), for which the Percent Effect was -9.12%.
The value for `Cc1ccnc(NC(=O)c2ccc(C)o2)c1` was 9.16%; that for `CCSc1cc(C(=O)NC(C)c2cccc(N3CCOC3=O)c2)ccn1` (stereo not given) was 7.17%; that for `CC(CCc1ncnn1Cc1cccc(Cl)c1)N1CCCC1` (stereo not given) was 7.16%.
On to `Cc1occc1C(=O)Nc1ccc(C(=O)NC[C@H]2CCCN2)cc1`, for which the Percent Effect was -9.02%.
The value for `CCc1ncc(C(=O)NCCN2CCNC2=O)cn1` was 0.385%; that for `CC(=O)N1CCN(C(=O)NC(C)Cn2ccnc2)CC1` (stereo not given) was -4.12%; that for `N#Cc1cccc(N2CCC(CO)(CCOc3ccccc3)CC2)n1` was 3.85%.
For `CCc1n[nH]c(C(=O)NCCn2ccnc2C)c1C`, the Percent Effect was -2.67%.
With `COc1cc(CN2CCC(COCc3ccccc3)CC2)cc(OC)c1`, the Percent Effect was 0.75%.
Take `Cc1nc(CN2CCN(CC(O)CN3CCOCC3)CC2)oc1C` (stereo not given): the Percent Effect was -2.09%.
For the molecule `CC(C)(NCCCOc1ccc(C#N)cc1)c1nccs1`, the Percent Effect worked out at 3.77%.
The value for `Cc1cc(C(=O)N2CCC(CCC(=O)NCCN(C)C)CC2)ccc1O` was 21.5%; that for `CCS(=O)(=O)NCc1nc(C)cc(N2CCCC2)n1` was 2.4%.
Regarding `O=C(NCc1cccnc1N1CCCCC1)c1ccc2c(c1)OCO2`, the Percent Effect was -2.38%.
As for `c1csc(CN2CCCN(c3ccc(Cn4ccnc4)cn3)CC2)c1`, the Percent Effect is -2.96%.
